KB-V1 cytotox: kills drug-selected multidrug resistant KB-V1 cells; KB-V1 MDR cells viability, CellTiter-Glo, 72 h; 400,000 compounds, 3.4% hits; AID 1347076; Potency, µM (doses to about 46.1 µM), hits mostly cytotoxic; note: % is set by controls: 0 for no effect and ±100 for the full control effect; nearly all actives have a fitted effect of over 60% in size
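qHTS viability screen in drug-selected KB-V1 MDR cells: 72 h compound treatment at 37 degrees C, ATP luminescence end point.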
MCF10A rerep: inducers of DNA re-replication in MCF 10A breast cells | Potency, µM (doses to about 46.1 µM), without a hit: at the top dose activity, positive = re-replication, most hits filed as activators | AID 624296 | MCF 10A DNA re-replication, Hoechst nuclear intensity, 48 h | 350,000 compounds, 2.9% hits; note: % of control where 0% means no effect; nearly all actives have a fitted effect of over 50% in size
SW480 rereplic: DNA re-replication induction in SW480 cells; SW480 DNA re-replication, Hoechst DNA content imaging, 48 h; Potency, µM (doses to about 46.1 µM), for the others: top-dose re-replication activation, usual class: activators; 340,000 compounds, 1.8% hits; note: % of control where 0% means no effect; nearly all actives have a fitted effect of over 55% in size
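Treated cells incubate 48 hr (37 C, 5% CO2), are stained 40 min with Hoechst, and nuclear fluorescence is enumerated; a rise in nuclei with high DNA signal marks re-replication.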
KB-3-1 cytotox: KB-3-1 parental cell cytotoxicity | 400,000 compounds, 1.4% hits | KB-3-1 viability, CellTiter-Glo ATP luminescence, 72 h | Potency, µM (doses to about 46.1 µM), actives largely listed as cytotoxic; note: % is set by controls: 0 for no effect and ±100 for the full control effect; nearly all actives have a fitted effect of over 60% in size
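KB-3-1 cells, DMEM (no phenol red) + 10% FBS; compound by pin transfer, 72 h, 37 °C. Readout: CellTiter-Glo luminescence after 10 min. Data normalized, curve-fitted.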
ELG1 repair inh: ELG1-dependent DNA repair inhibition. HEK293T ELG1-luciferase reporter, luminescence, 16 h; DNA damage induced by 5-fluorouridine. Potency, µM (titrated, usually from 46.1 µM), inactives show top-dose activity change, negative = inhibition, usual class: inhibitors. 330,000 compounds, 2.3% hits. AID 504467; note: % is set by controls: 0 for no effect and ±100 for the full control effect; nearly all actives have a fitted effect of over 55% in size
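DMSO vehicle served as the neutral condition. Each well held 2,000 cells given 5-fluorouridine plus compound; after 16 hr at 37 °C/5% CO2, ONE-Glo was added and luciferase measured 30 min later.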
* marks the source's active call; other numbers are inactive results; i = inactive; ? = inconclusive; · = not tested or not shown; [ ] = remark or other dose. Rows were chosen to be rich in hits. Some 8.2% of all compounds tested hit in one or more screens of this group. Calls come from the whole dose curve; as a rule, active = well fitted curve in the direction sought with a large enough effect; inconclusive = small, poorly fitted or top-dose-only effect, or another doubt; inactive = no such curve, though single readings can be large; an effect the other way counts as inactive or inconclusive. Potency is the fitted concentration of half-maximal effect.

SMILES	KB-V1 cytotox	MCF10A rerep	SW480 rereplic	KB-3-1 cytotox	ELG1 repair inh
COc1cc(C(=O)N2CCN(c3ccccc3Cl)CC2)ccc1OCC(=O)N1CCOCC1	i	-5.9%	-14.6%	i	?
CCn1c(CSc2nc(C)cc(C)n2)nnc1SCC(=O)Nc1cccc2ccccc12	i	-4.7%	1.9%	i	-13.0%
Nc1nc(-c2ccc(-n3nncc3-c3ccco3)cc2)cs1	i	23.1µM*	20.8%	i	?
Nc1c(C(=O)NCc2ccc(Cl)cc2)sc2nc3c(c(C(F)(F)F)c12)CCC3	14.6µM*	4.5%	?	i	3.6%
O=C(Nc1cc2ccc(O)cc2oc1=O)c1ccccc1	i	·	·	i	·
Cc1ccc(C2N(c3ccccc3)C(=O)N3CCCN23)cc1 (stereo not drawn)	i	3.4%	0.517µM*	i	8.4%
CCC(=O)NCc1nc2ccccc2n1Cc1ccccc1	i	·	·	i	·
O=C(c1ccccc1)c1ccc2ccccc2c1	i	?	-7.2%	i	·
[O-]/C(=C(\C(=S)Nc1ccc(SC(F)F)cc1)[n+]1ccccc1)c1ccc(Cl)cc1Cl	?	13.1%	10.7%	?	14.6µM*
COc1ccc(C)cc1-n1c(C)cc(C=O)c1C	i	-2.4%	10.1%	i	7.3%
COc1ccc2nc3cccc(OC)c3nc2c1	i	1.3µM*	?	i	?
N=C(N)SCc1ccc(Cl)cc1Cl	i	?	?	i	10.3µM*
Cc1cccn2c(=O)c3cc(C(=O)NCCc4ccccc4)c(=N)n(CC4CCCO4)c3nc12 (stereo not drawn)	i	?	-5.1%	i	-12.7%
CC1CCC(C(C)C)C(OC(=O)Cn2c(-c3ccc(F)cc3)[n+](C)c3ccccc32)C1 (stereo not drawn)	i	?	16.4µM*	?	16.4µM*
COc1ccc(NC(=O)CCCS(=O)(=O)c2nc(-c3ccccc3OC)cc(C(F)(F)F)n2)c(OC)c1	?	·	·	i	·
COc1ccc(-c2nn(-c3ccccc3)cc2C(=O)NCCCn2ccnc2)cc1	i	?	4.0%	i	-18.4%
COc1ccc(OC)c(NC(=O)c2[nH]c(C)c(C(C)=O)c2C)c1	16.4µM*	24.3%	-11.7%	i	?
CCc1ccccc1N(C)C(=O)c1cc2c(s1)-c1c(C)cccc1OC2	i	·	·	i	·
COc1ccc(S(=O)(=O)N(C)CC(=O)Nc2ccc(C)cc2)cc1OC	?	-18.0%[9.22 µM]	-11.0%	i	5.1%
Cc1ccc(-c2n[nH]c(=O)c3ccccc23)cc1S(=O)(=O)Nc1ccccc1	20.6µM*	?	1.0%	?	?
CCN(CC)c1ccc(-c2nc3cnccn3c2NC2CCCC2)cc1	i	16.4µM*	20.6µM*	?	-1.7%
CCn1cc(C(=O)O)c(=O)c2cnc(N3CCN(C(=S)Nc4ccccc4C(F)(F)F)CC3)nc21	i	-1.4%	8.1%	i	14.6µM*
O=C(NCc1ccc2c(c1)OCO2)c1cc(-c2ccccc2)c(N2CCOCC2)s1	i	11.0%	-5.4%	i	18.3µM*
CN(CC(=O)Nc1ccc(Cl)cc1)C(=O)c1cccc(S(=O)(=O)N2CCN(Cc3ccccc3)CC2)c1	?	?	10.3%	16.4µM*	?
O=C(O)c1cn(-c2ccccc2)nc1-c1ccc(F)cc1	i	13µM*	105.9%	i	0.6%
SMILES	KB-V1 cytotox	MCF10A rerep	SW480 rereplic	KB-3-1 cytotox	ELG1 repair inh
O=C(Cn1nc(-c2ccc(Cl)cc2)ccc1=O)N1CCN(c2ccccc2)CC1	20.6µM*	3.8%	3.2%	i	?
O=C(c1cccn2c(=O)c3cc(Br)ccc3nc12)N1CCN(c2ccccn2)CC1	i	3.9%	0.7%	i	-6.6%
CCS(=O)(=O)N1CCc2cc(C(=O)N3CCN(c4ccccc4)CC3)ccc21	i	·	·	i	·
CO[C@@H]1CN(C)C(=O)c2cc(NS(=O)(=O)c3ccc(C)cc3)ccc2OC[C@H](C)N(Cc2nccs2)C[C@H]1C	i	·	·	i	·
CC(=O)c1c(C)[nH]c(C(=O)OCc2cccc(Cl)c2)c1C	?	19.0%	-2.6%	?	-15.8%
CCN(c1ccccc1)S(=O)(=O)c1ccc(Cl)c(NC(=O)CN2CCN(C)CC2)c1	i	16.4µM*	12.5%	i	?
CC1(C)Cc2c(sc3nc(-c4cccs4)n(N)c(=O)c23)CO1	8.2µM*	?	?	i	?
O=C(Nc1cccc(Cl)c1)c1cccc(Oc2ccc([N+](=O)[O-])cc2Cl)c1	?	?	4.11µM*	i	?
O=C1N=C(N2CCN(c3cccc4ccccc34)CC2)S/C1=C/c1cccs1	i	-21.3%	0.7%	i	8.2µM*
COc1ccc2ncnc(NCC3CCCO3)c2c1-c1ccc2c(c1)OCO2 (stereo not drawn)	i	·	·	i	·
Cc1ccccc1NC(=O)CSc1nc2c(c(=O)n(C)c(=O)n2C)n1Cc1ccccc1F	i	·	·	i	·
CN1CCN(CCCNC(=O)Cn2c(-c3cccs3)cc3cc(Cl)ccc32)CC1	i	·	·	i	·
CCc1ccc([C@@H]2C[C@H]3[C@@H](CN2S(=O)(=O)c2ccc(C)cc2)C(=O)C[C@@H](c2ccc(Cl)cc2)N3S(=O)(=O)c2ccc(C)cc2)cc1	i	·	·	i	·
COc1ccc(CCNC(=O)CN(C)S(=O)(=O)c2cccs2)cc1OC	?	-1.4%	-3.5%	i	2.7%
COc1ccc(Cl)cc1C(=O)Nc1ccc([N+](=O)[O-])cc1Cl	i	·	·	i	·
COc1ccc(NC(=O)CN(c2ccc(C)cc2)S(=O)(=O)c2c(C)nn(C)c2C)cc1OC	13µM*	4.4%	-0.1%	?	-25.5%
Cc1cc(/C=N/NC(N)=S)c(C)n1-c1ccc(Cl)c(Cl)c1	i	25.9µM*	18.4µM*	i	?
CCOC(=O)c1nnn(-c2nc(OC)nc(N3CCCCC3)n2)c1-c1ccccc1	·	·	·	·	18.4µM*
NC(=O)C1CCCN(C(=O)c2cccc(NC(=O)c3cccs3)c2)C1 (stereo not drawn)	i	-3.3%	-100.3%	i	9.2%
OC1COC(c2ccccc2)OC1C(O)C1OC(c2ccccc2)OCC1O (stereo not drawn)	?	-20.3%	-2.1%	?	·
O=S(=O)(c1ccc(N2CCOCC2)c(Cl)c1)N1CCOCC1	i	?	4.5%	i	1.8%
CC[C@@]12C(=O)N(c3ccc(OC)cc3)C(=O)N1[C@H](c1ccc(Cl)cc1)[C@@H]1C(=O)N(C3CCCCC3)C(=O)[C@@H]12	i	1.1%	-2.2%	i	-1.0%

Screens (PubChem BioAssay)
